# Laboratory results published in PubChem BioAssay (NCI).
# The panel holds about 83,000 compounds, 20% with a hit somewhere; the sample as a whole holds those more often.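 Percent growth is the endpoint: 0 to 100 indicates growth inhibition (40 means 60% inhibition), 0 means no net growth, and negative values indicate cell death.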 A number with no mark means an inactive call. Active and inactive are the calls of the source. Rule for the calls: active = growth percent below 10; inactive = the rest.
# Assays:
# Test in all cases: NCI-60 one-dose screen, 48 h (100 = growth as untreated, 0 = no growth, -100 = all killed)
# Conditions in all cases: 10 µM unless noted
# DU-145 prostate = tested on: DU-145 prostate
# K-562 leukemia = tested on: K-562 leukemia
# MALME-3M melanoma = tested on: MALME-3M melanoma
# MDA-MB-231 breast = tested on: MDA-MB-231 breast
# RXF 393 renal = tested on: RXF 393 renal
# SF-268 CNS = tested on: SF-268 CNS
# SF-295 CNS = tested on: SF-295 CNS
# SF-539 CNS = tested on: SF-539 CNS
# UACC-257 melanoma = tested on: UACC-257 melanoma
# M14 melanoma = tested on: M14 melanoma
# HCT-15 colon = tested on: HCT-15 colon
# HT29 colon = tested on: HT29 colon
# SNB-75 CNS = tested on: SNB-75 CNS
# SNB-19 CNS = tested on: SNB-19 CNS
# U251 CNS = tested on: U251 CNS
# PC-3 prostate = tested on: PC-3 prostate
# SK-MEL-5 melanoma = tested on: SK-MEL-5 melanoma
# UACC-62 melanoma = tested on: UACC-62 melanoma
# LOX IMVI melanoma = tested on: LOX IMVI melanoma
# SK-MEL-28 melanoma = tested on: SK-MEL-28 melanoma
SMILES,growth (DU-145 prostate),growth (K-562 leukemia),growth (MALME-3M melanoma),growth (MDA-MB-231 breast),growth (RXF 393 renal),growth (SF-268 CNS),growth (SF-295 CNS),growth (SF-539 CNS),growth (UACC-257 melanoma),growth (M14 melanoma),growth (HCT-15 colon),growth (HT29 colon),growth (SNB-75 CNS),growth (SNB-19 CNS),growth (U251 CNS),growth (PC-3 prostate),growth (SK-MEL-5 melanoma),growth (UACC-62 melanoma),growth (LOX IMVI melanoma),growth (SK-MEL-28 melanoma)
NC(=S)Nc1cccc(O)c1,121%,106%,102%,96.7%,120%,109%,100%,95.8%,92.9%,98.4%,88.3%,103%,83.8%,99.3%,95.5%,105%,106%,90.5%,87.8%,110%
O=Cc1c[nH]c2ccc(-c3csc4ccccc34)cc12,80%,8.16% (active),44.4%,45.7%,45.3%,44.5%,-22.6% (active),30.9%,39.3%,23.5%,29%,16.5%,39.9%,34.3%,25.2%,61.9%,61%,34%,39.5%,69.8%
O=C1C=C[C@]2(C[C@@H](c3cccc(C(F)(F)F)c3)O[C@@H](c3cccc(C(F)(F)F)c3)O2)O1,28.7%,-4.01% (active),36.4%,-57.2% (active),-0.258% (active),-27.1% (active),46.1%,-69.6% (active),59.6%,44.8%,-33.8% (active),-24.2% (active),57.9%,33.2%,28.6%,7.18% (active),-58.2% (active),-38.6% (active),-84.6% (active),48.6%
COc1ccc(C(=O)COc2ccc(/C=C3\Oc4ccccc4C3=O)cc2)cc1,120%,101%,112%,83.6%,95.4%,108%,172%,94.7%,97.8%,84.7%,96.8%,102%,89.7%,90.9%,97.4%,97.3%,85.8%,72.5%,92.6%,123%
O=c1c2c3c(sc2n2c(-c4cc(-c5ccccc5)nn4-c4ccccc4)nnc2n1Cc1ccccc1)CCCC3,107%,27.1%,123%,94.2%,90%,89.2%,5.76% (active),112%,106%,92.4%,91.3%,88.6%,92.3%,89.6%,70.3%,69.1%,129%,103%,92.9%,111%
COc1ccc(NC(=O)CSc2nc(C)c(C(C)=O)n2-c2ccc([N+](=O)[O-])cc2)cc1,113%,96.6%,91.3%,80.3%,84.9%,108%,89%,102%,98.4%,94.9%,85.7%,90.8%,90%,85.9%,93.8%,85.3%,91.5%,73.1%,89.7%,89.8%
O=C(NCCNc1cc(-c2cn(-c3ccccc3)nc2-c2cccc(O)c2)ccn1)Nc1ccccc1,92.8%,35.4%,92.3%,57.1%,89.5%,81.3%,75.8%,89.5%,58.7%,72.2%,62.7%,27.3%,66.2%,82.4%,56.4%,45.7%,63.9%,70%,82.5%,103%
COc1cc(/C=C/C(=O)c2c(C)nc3ccccc3c2/C=C/c2ccc(C)cc2)cc(OC)c1OC,14.7%,12%,39.5%,16.6%,3.96% (active),44.7%,38.8%,19.5%,43.8%,23.9%,-19.4% (active),14%,22.7%,40.1%,20.9%,25.8%,26%,25.6%,-22.8% (active),20.3%
O=c1oc2ccccc2c(Cl)c1Cl,107%,37.2%,58.5%,62.6%,66.6%,86.5%,106%,81.3%,40%,17.1%,38.9%,105%,82.4%,91.7%,49.1%,101%,46.1%,74.7%,10.5%,72.4%
N#C/C(=C\c1ccc(-c2ccccc2F)o1)c1nc(-c2ccco2)cs1,101%,82.8%,96%,85.8%,109%,101%,98.6%,98.1%,99.7%,94.8%,62.1%,95.5%,60.7%,95.2%,101%,78.4%,84.7%,83.9%,93.7%,104%
O=C(O)c1ccc2c(c1Cl)C(=O)c1ccccc1C2=O,107%,73.7%,132%,112%,165%,113%,108%,102%,109%,103%,95.9%,87.5%,73.1%,98.8%,99.1%,116%,102%,97.7%,97.2%,107%
COc1cc(/C=C/C(=O)c2c(C)nc3ccccc3c2C)ccc1OCCCN1CCN(C(=O)c2ccco2)CC1,91.4%,59.7%,68.3%,75.3%,74%,87.4%,78.3%,93.3%,62.4%,94.4%,76.2%,6.55% (active),-70.5% (active),99%,77.9%,88.3%,33.5%,65.9%,81.9%,-29% (active)
COC(=O)c1ccc(C2Nc3ccc(S(=O)(=O)Nc4ccc(C)c(C)c4)cc3C3OCCC23)cc1 (stereo not given),100%,40.8%,77.4%,83.9%,101%,78%,77.4%,96.2%,79.6%,94.1%,71.2%,83.7%,79.1%,78.2%,71.5%,82.4%,58%,65.3%,93%,99.5%
COc1ccc(-c2nc(SCCC(C)C)nc(N/N=C\c3cccc(Cl)c3)c2C#N)cc1,85.4%,79.7%,111%,53%,87.5%,71.1%,55%,84.3%,87.3%,101%,82.2%,83.2%,4.61% (active),76.2%,29.1%,83.7%,96%,89.6%,70.9%,112%
O=C(N/N=C/c1ccncc1)c1ccc(C(F)(F)F)nc1Nc1cccc(C(F)(F)F)c1,40.6%,13.9%,4.45% (active),21.1%,-8.63% (active),23.4%,-24.1% (active),26.1%,21.9%,25.4%,13.1%,23.1%,46.7%,36%,8.49% (active),20.5%,10%,15.1%,20.5%,44.9%
